# This is part of a sample that, as a whole, favours compounds with a hit. Of some 83,000 tested, about 20% had one in any assay.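 96-well plates, one dose, 48 hours. Percent growth reported; active if below 10.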 Calls of active or inactive are those of the source.
# What was measured:
# Assay in all cases: NCI-60 one-dose screen, 48 h (100 = growth as untreated, 0 = no growth, -100 = all killed)
# Settings in all cases: 10 µM unless noted
# HCT-15 colon = tested on: HCT-15 colon
# HT29 colon = tested on: HT29 colon
# SNB-75 CNS = tested on: SNB-75 CNS
# SNB-19 CNS = tested on: SNB-19 CNS
# U251 CNS = tested on: U251 CNS
# PC-3 prostate = tested on: PC-3 prostate
# SK-MEL-5 melanoma = tested on: SK-MEL-5 melanoma
# UACC-62 melanoma = tested on: UACC-62 melanoma
# LOX IMVI melanoma = tested on: LOX IMVI melanoma
# SK-MEL-28 melanoma = tested on: SK-MEL-28 melanoma
# SK-MEL-2 melanoma = tested on: SK-MEL-2 melanoma
# EKVX NSCLC = tested on: EKVX NSCLC
# SN12C renal = tested on: SN12C renal
# UO-31 renal = tested on: UO-31 renal
# TK-10 renal = tested on: TK-10 renal
# ACHN renal = tested on: ACHN renal
# CAKI-1 renal = tested on: CAKI-1 renal
# A498 renal = tested on: A498 renal
# CCRF-CEM leukemia = tested on: CCRF-CEM leukemia
# MOLT-4 leukemia = tested on: MOLT-4 leukemia
SMILES,growth (HCT-15 colon),growth (HT29 colon),growth (SNB-75 CNS),growth (SNB-19 CNS),growth (U251 CNS),growth (PC-3 prostate),growth (SK-MEL-5 melanoma),growth (UACC-62 melanoma),growth (LOX IMVI melanoma),growth (SK-MEL-28 melanoma),growth (SK-MEL-2 melanoma),growth (EKVX NSCLC),growth (SN12C renal),growth (UO-31 renal),growth (TK-10 renal),growth (ACHN renal),growth (CAKI-1 renal),growth (A498 renal),growth (CCRF-CEM leukemia),growth (MOLT-4 leukemia)
CCN(CC)C(=S)SC(SC(=S)N(CC)CC)C(=O)c1nnn(-c2ccc([N+](=O)[O-])cc2)c1C,99% (inactive),87.3% (inactive),107% (inactive),90.8% (inactive),81.5% (inactive),78.1% (inactive),76.7% (inactive),86.5% (inactive),89% (inactive),104% (inactive),91.6% (inactive),97.2% (inactive),96.4% (inactive),80.5% (inactive),107% (inactive),98.7% (inactive),89.5% (inactive),67.3% (inactive),68.3% (inactive),92.5% (inactive)
CS(=O)(=O)C1=CN(CCO)C(=O)N2CCCN=C12,107% (inactive),107% (inactive),94.5% (inactive),99.2% (inactive),103% (inactive),98.8% (inactive),97.7% (inactive),102% (inactive),101% (inactive),104% (inactive),111% (inactive),100% (inactive),99.7% (inactive),78% (inactive),109% (inactive),103% (inactive),98% (inactive),88% (inactive),114% (inactive),106% (inactive)
CN(C)CC(=O)Nc1ccc2ncnc(Nc3ccc(Oc4cccc(C(F)(F)F)c4)c(Cl)c3)c2c1,1.59% (active),2.56% (active),87.2% (inactive),70.3% (inactive),36.2% (inactive),61.7% (inactive),66.5% (inactive),88.2% (inactive),-93% (active),78% (inactive),92.1% (inactive),28.9% (inactive),60% (inactive),-3.49% (active),46.9% (inactive),23.1% (inactive),35.7% (inactive),12.1% (inactive),48.3% (inactive),50.8% (inactive)
O=C(COc1ccc(-c2nc3ccccc3[nH]2)cc1)N=Nc1c(O)[nH]c2ccc(Cl)cc12,93% (inactive),41.2% (inactive),103% (inactive),56.5% (inactive),-45.1% (active),25.9% (inactive),94.9% (inactive),100% (inactive),60.7% (inactive),108% (inactive),107% (inactive),95.7% (inactive),83.9% (inactive),93.9% (inactive),88.2% (inactive),97.6% (inactive),93.9% (inactive),89.8% (inactive),27.6% (inactive),22.9% (inactive)
O=C(CSc1nc2ccc([N+](=O)[O-])cc2[nH]1)Nc1ccc(F)cc1,64.9% (inactive),71.6% (inactive),51.1% (inactive),69.2% (inactive),45.7% (inactive),54.9% (inactive),32.5% (inactive),25.1% (inactive),64.8% (inactive),61.8% (inactive),63.6% (inactive),56.5% (inactive),55.6% (inactive),38.2% (inactive),77.1% (inactive),68.5% (inactive),45.5% (inactive),29.5% (inactive),53.3% (inactive),54.2% (inactive)
COC(=O)/C(CCC=C(C)C)=C1\[C@@H](OC(C)=O)C[C@@]2(C)[C@H]1C[C@@H](O)[C@H]1[C@@]3(C)CC[C@H](NCCN)[C@@H](C)[C@@H]3CC[C@@]12C,55% (inactive),33.5% (inactive),73% (inactive),95.1% (inactive),69.1% (inactive),59.6% (inactive),88.3% (inactive),89.5% (inactive),84.5% (inactive),89.2% (inactive),92.6% (inactive),82.2% (inactive),81.2% (inactive),69.4% (inactive),101% (inactive),99.6% (inactive),88.3% (inactive),94.4% (inactive),79.4% (inactive),-13.2% (active)
COc1ccc(-c2ccc3cnc4sc(-c5ccc(OC)cc5)nc4c3n2)cc1,97.6% (inactive),100% (inactive),85.8% (inactive),98.4% (inactive),94.4% (inactive),70.3% (inactive),85.2% (inactive),98.8% (inactive),87% (inactive),107% (inactive),96.2% (inactive),68.6% (inactive),103% (inactive),61.7% (inactive),142% (inactive),89.8% (inactive),96% (inactive),63.4% (inactive),102% (inactive),85.9% (inactive)
OCCCC1CCN(C(Cc2ccccc2)c2ccccc2)CC1 (stereo not given),100% (inactive),76.5% (inactive),84.2% (inactive),101% (inactive),93.2% (inactive),70.8% (inactive),101% (inactive),97.7% (inactive),93.2% (inactive),64.8% (inactive),52% (inactive),96.2% (inactive),102% (inactive),78.3% (inactive),84.1% (inactive),81.8% (inactive),91.4% (inactive),97.9% (inactive),100% (inactive),99.1% (inactive)
CN(C)CCNC(=O)c1cccc(-c2cnc3ccc(-c4ccc5c(c4)OCO5)nn23)c1,46% (inactive),10.9% (inactive),73.2% (inactive),84.3% (inactive),86.1% (inactive),61.5% (inactive),90.8% (inactive),81.8% (inactive),20.7% (inactive),99.5% (inactive),69.8% (inactive),90% (inactive),70.8% (inactive),36.8% (inactive),75.9% (inactive),47.8% (inactive),36.8% (inactive),90.7% (inactive),75.7% (inactive),59.4% (inactive)
COc1cccc(/C=C/C(=O)c2cc3c(N)c(C(=O)Nc4ccccc4)sc3nc2C)c1,-35.1% (active),-7.47% (active),3% (active),-3.91% (active),-52.9% (active),41.7% (inactive),34.8% (inactive),20.2% (inactive),-83.2% (active),50.4% (inactive),25.6% (inactive),75.8% (inactive),8.27% (active),11.8% (inactive),40.1% (inactive),33.5% (inactive),15.4% (inactive),58.8% (inactive),7.86% (active),20.8% (inactive)
COc1cc(CNS(=O)(=O)c2ccc(C)cc2)ccc1OCc1cn(-c2ccc(Br)cc2)nn1,103% (inactive),105% (inactive),87% (inactive),104% (inactive),101% (inactive),92.2% (inactive),97.8% (inactive),94.3% (inactive),97.9% (inactive),99.7% (inactive),104% (inactive),93.1% (inactive),105% (inactive),69.3% (inactive),112% (inactive),98.4% (inactive),91.6% (inactive),70.6% (inactive),90.4% (inactive),101% (inactive)
CS(=O)(=O)c1cccc(-c2c(-c3cccc(OS(N)(=O)=O)c3)nc3sccn23)c1,104% (inactive),107% (inactive),70.8% (inactive),97.5% (inactive),100% (inactive),106% (inactive),96.6% (inactive),94% (inactive),95.6% (inactive),112% (inactive),117% (inactive),95.3% (inactive),102% (inactive),75.5% (inactive),108% (inactive),99.2% (inactive),81.2% (inactive),100% (inactive),107% (inactive),105% (inactive)
Clc1ccc(CNc2c3ccccc3nc3ccccc23)cc1,23.3% (inactive),15% (inactive),68.4% (inactive),43.1% (inactive),46.2% (inactive),38.7% (inactive),61.2% (inactive),70.7% (inactive),23% (inactive),80.3% (inactive),72.4% (inactive),62.6% (inactive),39.1% (inactive),27% (inactive),49.7% (inactive),22.8% (inactive),41.4% (inactive),20.8% (inactive),30.2% (inactive),4.63% (active)
CCOC(=O)c1c(NC(=O)c2ccc(C(C)C)cc2)sc2c(CN(C)C)c(O)ccc12,-49.2% (active),27% (inactive),98.5% (inactive),57.8% (inactive),6.18% (active),96.1% (inactive),80.7% (inactive),53.8% (inactive),-83.3% (active),-14.9% (active),88.3% (inactive),97.1% (inactive),82% (inactive),70.5% (inactive),107% (inactive),37.8% (inactive),75.7% (inactive),41.5% (inactive),8.75% (active),-21% (active)
Cc1nc2sc(C(=O)Nc3cccc(Cl)c3C)c(N)c2cc1C(=O)c1ccccc1,9.29% (active),3.07% (active),7.46% (active),12.7% (inactive),15.6% (inactive),6.12% (active),9.08% (active),17% (inactive),35.8% (inactive),42.7% (inactive),49.7% (inactive),40.5% (inactive),29.3% (inactive),38.8% (inactive),47.1% (inactive),33.7% (inactive),33.1% (inactive),-7.4% (active),8.23% (active),16.4% (inactive)
